# From the supplement of paper PMC6555819
# Experiments:
# Assay in all cases: PBM binding z-score (relative to random genomic background probes); higher = stronger binding; sequences stand for … in GC…GCGATTGACAGCGTAGAATGAAGG
# [1] = test system: FXR:RXRa (NR concentration 270 nM, RXRa partner concentration 90 nM)
# In short: (§1)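 Ligand-free nuclear receptor dimers were bound for 1 h to custom Agilent 4×180K protein-binding microarrays. Detection used antibodies against each partner (one per run). Binding z-scores rest on regression-normalized fluorescence, with random background probes as the reference.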
# [2] = test system: LXRa:RXRa (NR concentration 270 nM, RXRa partner concentration 90 nM)
# In short: as §1
# [3] = test system: LXRa homodimer (NR concentration 270 nM)
# In short: as §1
# [4] = test system: LXRb:RXRa (NR concentration 270 nM, RXRa partner concentration 90 nM)
# In short: as §1
# [5] = test system: LXRb homodimer (NR concentration 270 nM)
# In short: as §1
# [6] = test system: PPARa:RXRa (NR concentration 270 nM, RXRa partner concentration 90 nM)
# In short: as §1
# [7] = test system: PPARg:RXRa (NR concentration 180 nM, RXRa partner concentration 90 nM)
# In short: as §1
# [8] = test system: PPARg:RXRa 270nM:90nM, anti-RXR (NR concentration 270 nM, RXRa partner concentration 90 nM)
# In short: as §1
# [9] = test system: PPARg:RXRa 30nM:10nM, anti-RXR (NR concentration 30 nM, RXRa partner concentration 10 nM)
# In short: as §1
# [10] = test system: PPARg:RXRa 90nM:30nM, anti-RXR (NR concentration 90 nM, RXRa partner concentration 30 nM)
# In short: as §1
# [11] = test system: PPARg:RXRa DBDmut IVT, anti-RXR (DBD mutation: RXRa K156A/R161A, NR concentration 270 nM, RXRa partner concentration 90 nM)
# In short: as §1
# [12] = test system: PPARg:RXRa IVT, anti-PPARg (NR concentration 270 nM, RXRa partner concentration 90 nM)
# In short: as §1
# [13] = test system: PPARg DBDmut:RXRa IVT, anti-PPARg (DBD mutation: PPARg1 K132A/R137A, NR concentration 270 nM, RXRa partner concentration 90 nM)
# In short: as §1
# [14] = test system: PPARg DBDmut IVT, anti-PPARg (DBD mutation: PPARg1 K132A/R137A, NR concentration 270 nM)
# In short: as §1
# [15] = test system: PPARg homodimer (NR concentration 180 nM)
# In short: as §1
# [16] = test system: PXR:RXRa (NR concentration 270 nM, RXRa partner concentration 90 nM)
# In short: as §1
# [17] = test system: PXR homodimer (NR concentration 270 nM)
# In short: as §1
# [18] = test system: RARa:RXR (NR concentration 270 nM, RXRa partner concentration 90 nM)
# In short: as §1
# [19] = test system: RARa homodimer (NR concentration 270 nM)
# In short: as §1
# [20] = test system: RARb:RXRa (NR concentration 270 nM, RXRa partner concentration 90 nM)
# In short: as §1
Sequence,PBM binding z-score [1],PBM binding z-score [2],PBM binding z-score [3],PBM binding z-score [4],PBM binding z-score [5],PBM binding z-score [6],PBM binding z-score [7],PBM binding z-score [8],PBM binding z-score [9],PBM binding z-score [10],PBM binding z-score [11],PBM binding z-score [12],PBM binding z-score [13],PBM binding z-score [14],PBM binding z-score [15],PBM binding z-score [16],PBM binding z-score [17],PBM binding z-score [18],PBM binding z-score [19],PBM binding z-score [20]
TCTTGTAGATCAAGCAGGTTAAGAATGCCTGAGT,0.16,0.304,-0.202,0.114,-0.543,0.658,-0.22,1.1,2.61,1.83,1.49,0.313,-0.142,0.577,-0.335,0.291,-0.153,0.248,-0.193,0.0521
ATATGTAGGCTAAGGGTCATTCAGGTTGGTTCGC,3.79,3.76,1.84,3.73,1.39,6.17,10.2,8.9,9.28,9.65,5.51,6.21,1.21,1.43,2.35,4.78,1.76,4.17,0.917,3.36
CGAACTAGGTCATTGACCGGACAGTGAATAGTAA,5.26,4.95,2.4,3.37,0.0098,4.46,7.14,6.07,3.06,5.48,8.08,8.12,0.655,0.319,0.696,1.2,-0.102,1.93,0.169,3.61
ATCTCTAGGGAACAAGTTCAGTGAAAGAGAGGAC,0.199,0.374,0.318,0.32,0.577,0.667,0.723,1.08,0.126,0.728,0.484,0.703,0.478,0.258,0.773,1.36,1.25,0.667,0.314,1.3
CAAACTAGGTCACAGAGGTAAAAGTCCGTGCGTA,4.42,3.37,0.644,2.58,0.501,5.38,9.21,7.63,5.5,7.27,8.62,8.89,3.39,1.6,2.55,2.53,0.79,3.47,0.948,4.35
ATCTCTAGGTAACGATAGTTCAGTGAATGCAAAT,0.157,4.89,0.491,1.33,0.408,0.791,0.696,0.807,0.214,0.514,3.41,3.08,1.42,1.62,0.431,0.926,0.85,0.162,0.352,0.902
TGAATGAGGCTAAAGATCAGGGAACGTGGCGTCG,-0.481,-0.541,-0.699,-0.926,-0.646,1.97,2.96,4.9,3.03,4.67,-0.0886,1.02,0.37,-0.283,-0.62,-0.523,-0.778,-0.214,-0.864,0.177
GCTTGTAGATCACGGTTAAGAAAGACTAAGCTAA,-0.132,-0.33,-0.625,-0.369,-0.584,-0.169,-0.118,-0.0332,-0.114,0.156,2.32,1.04,-0.32,-0.283,0.0431,-0.49,-0.193,-0.247,0.0308,-0.178
ATACCAAGGTGATCGTGCGGTCGTTGATACTAAC,0.823,0.293,0.286,-0.0591,-0.308,0.0191,0.122,0.0521,-0.564,-0.232,0.367,0.959,-0.0975,-0.386,-0.0029,0.16,0.0689,-0.0765,0.173,0.748
AGTCAAAGTTCATCTAGGTAACGTCAGATATGCT,6.97,6.1,5.62,4,1.91,4.87,6.42,6.54,3.63,5.58,1.33,4.32,2.61,1.98,5.02,5.36,7.19,4.41,2.97,4.96
ATTGAAAGGTCGAAGGTGAGTATACCCACCCGAA,4.77,3.47,0.632,2.97,0.961,4.74,5.11,5.53,2.82,5.09,0.108,2.82,1.09,0.602,2.51,3.15,0.394,4.57,0.818,3.83
TCTAGCAGGCCAGAGGGTCACTCAGGAGGTACGG,1.25,1.15,-0.544,0.792,-1.23,2.35,1.43,2.66,2,2.55,1.15,0.889,-0.476,-0.637,0.195,1.35,-0.32,2.12,-0.425,2.28
CAGCCTTGGTCAGGGCCAGTATAGGAGGAACGTT,-0.896,-0.936,-0.824,-0.976,-1.46,-0.531,-0.0449,-0.51,-0.686,-0.517,-0.703,-0.873,-1.09,-1.73,-1.21,-0.903,-0.901,-0.84,-0.916,0.481
ATCGAAAGGTCGAGGTGACTATAGAGAAAGGGAA,4.61,3.47,0.0804,2.68,0.167,4.72,3.8,3.74,1.66,3.09,0.438,2.86,1.24,0.771,1.35,2.56,0.185,3.53,0.636,4.21
